APOBEC3G inh: APOBEC3G DNA deaminase inhibitors, primary screen, biochemical, fluorescence, single-stranded DNA substrate, uHTS; DNA dC->dU-editing enzyme APOBEC-3G (Homo sapiens), Q9HC16; recombinant A3G, ssDNA deamination FAM/TAMRA fluorescence; inhibition, % at 20 µM; hit rate 0.28% among 330,000; AID 493012, 2011;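 active = inhibition of at least 40% at 20 µM, with no more than 30% in the related APOBEC3A deaminase screen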;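 note: plate controls were DMSO wells with A3G for no effect and wells lacking A3G enzyme for full effect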
Target sequence (Q9HC16 whole entry, looked up): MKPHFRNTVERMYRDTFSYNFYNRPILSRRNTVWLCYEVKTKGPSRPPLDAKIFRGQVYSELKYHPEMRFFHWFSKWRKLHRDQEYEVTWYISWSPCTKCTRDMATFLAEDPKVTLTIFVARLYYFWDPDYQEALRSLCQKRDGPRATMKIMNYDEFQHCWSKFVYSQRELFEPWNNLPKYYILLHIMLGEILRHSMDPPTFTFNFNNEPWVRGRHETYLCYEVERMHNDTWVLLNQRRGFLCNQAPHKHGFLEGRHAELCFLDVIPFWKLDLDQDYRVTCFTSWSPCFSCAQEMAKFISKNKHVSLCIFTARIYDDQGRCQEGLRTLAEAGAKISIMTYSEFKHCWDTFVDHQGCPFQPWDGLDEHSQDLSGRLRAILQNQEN
LANA-H2A inh: blockers of LANA interaction with H2A/H2B – biochemical, FP readout, HTS, primary screen; Protein LANA1 (Human herpesvirus 8 type P (isolate GK18)), Q9QR71; cell-free LANA-H2A/H2B peptide, fluorescence polarization; inhibition, % (concentration not given with the values); hit rate 0.6% among 320,000; AID 2629, 2010; in the data active = inhibition mostly above about 10%, no sharp cut-off; inactive = mostly below about 6.7%
A3A deaminase: APOBEC3A ssDNA deaminase inhibitors, primary screen, selectivity assay for APOBEC3G inhibitor project, biochemical, FAM/TAMRA oligo cleavage fluorescence. DNA dC->dU-editing enzyme APOBEC-3A (Homo sapiens), P31941. recombinant A3A, FAM/TAMRA ssDNA deamination fluorescence. inhibition, % at 20 µM. hit rate 0.41% among 330,000. AID 493011, 2011;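 active = at least 40% inhibition at 20 µM here, with at most 30% in a related deaminase screen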;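 note: plate controls were A3A with DMSO for no effect and wells lacking A3A enzyme for full effect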
HDAC3 inh: HDAC3 deacetylase inhibitors, primary screen, biochemical, fluorescence, cell-free homogeneous | Histone deacetylase 3 (Homo sapiens), O15379 | recombinant HDAC3, fluorogenic peptide/trypsin coupled | inhibition, % at 8.3 µM | hit rate 0.15% among 320,000 | AID 2718, 2010; in the data active = inhibition above about 26%, passing the limit was not always enough; inconclusive = no clear call, values can overlap the other calls
A3A conf: APOBEC3A deaminase inhibitors, retest, confirmation, selectivity assay for APOBEC3G inhibitor project, biochemical, single concentration, fluorescence readout; shares compounds with A3A deaminase; inhibition, % at 20 µM; AID 493151, 2011; recombinant A3A, ssDNA deaminase UDG fluorescence assay; hit rate 63% among 1,400;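 active = inhibition reaching a set limit, 80% of the first screen's cutoff, at 20 µM in any replicate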;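 note: plate controls were DMSO wells with A3A for no effect and wells lacking A3A enzyme for full effect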
UDG ctr A3A: E. coli UDG inhibitors, confirmation, counter-screen for APOBEC3A inhibitor project, biochemical, single concentration, fluorescence, FAM/TAMRA oligo; shares compounds with A3A deaminase; UDG counterscreen, FAM/TAMRA uracil oligo fluorescence; inhibition, % at 20 µM; 1,000 tested, under 10 active; call rule not given here
An asterisk follows results filed as active; ? = inconclusive; . = no result given. This is a sample that favours compounds with a hit; in the whole collection about 1.4% have one here.

SMILES	APOBEC3G inh	LANA-H2A inh	A3A deaminase	HDAC3 inh	A3A conf	UDG ctr A3A
CC(OC(=O)Cn1[nH]c(=O)c2ccccc2c1=O)C(=O)Nc1ccc(F)cc1Cl (stereo not given)	0	7	5	5	.	.
COc1ccc(C(=O)NCC(=O)OCCCOC(=O)CNC(=O)c2ccc(OC)c(OC)c2)cc1OC	10	0	42*	-1	2	.
CCCCn1c(N)c(-c2nc3ccccc3o2)c2c([N+](=O)[O-])nn(C)c(=O)c21	8	-2	53*	-4	1	.
CC(=O)OC(C[N+]1(C)CCCCCC1)c1ccccc1 (stereo not given)	14	1	79*	-1	69*	-2
Cc1ccc(C)c(NC(=O)CSc2ncnc3nc[nH]c23)c1	5	3	47*	1	31*	-3
Cc1nn(-c2ccccc2)c(N)c1Sc1ccc([N+](=O)[O-])cc1	-4	1	2	1	.	.
Cc1ccc(OCc2ccoc2C(=O)O)cc1C	11	3	42*	-6	37*	1
CCCCc1c(C)nc2ccc(OC)cc2c1SCCC(=O)O	6	-3	42*	7	27	.
COc1cccc(CNC(=O)COC(=O)c2nn(C)c(=O)c3ccccc23)c1	-4	-6	2	-2	.	.
CCCCn1c(N)c(N(CCOC)C(=O)CN(C)S(=O)(=O)c2ccc(F)cc2)c(=O)[nH]c1=O	-1	.	3	.	.	.
CCC(C)N(C(=O)COc1ccc(Cl)c2cccnc12)C1CCS(=O)(=O)C1 (stereo not given)	29	1	62*	-1	25	.
O=C(Nc1ccc2nc3n(c(=O)c2c1)CCCCC3)C(=O)N1CCN(c2ccccc2)CC1	-1	-2	-2	?	.	.
CC(=O)Nc1ccc(NC(=O)C2CCCN2C(=O)Nc2ccc(F)c([N+](=O)[O-])c2)cc1 (stereo not given)	-8	2	-2	-3	.	.
O=C(Cc1cccs1)NNC(=S)NCc1ccco1	-7	3	78*	1	-4	-3
CN(C)C(=O)c1ccc(Nc2nc(-c3cccs3)nc3ccccc23)cc1	-5	1	43*	0	13	-3
CCCCn1c(N)c(N(CC)C(=O)CN2C(=O)NC(C)(c3ccccc3)C2=O)c(=O)[nH]c1=O (stereo not given)	9	3	-2	-2	.	.
COc1cccc(NC(=O)c2ccc[n+](C)c2)c1	26	-3	77*	5	75*	2
O=C(c1cccc(S(=O)(=O)NCc2ccc3c(c2)OCO3)c1)N1CCCC1	-9	-5	89*	0	-8	0
O=C(CSC1=NS(=O)(=O)c2ccccc21)Nc1ccccc1	-41	-2	-3	13	.	.
COC(=O)c1[nH]c2ccc(Br)cc2c1NC(=O)CN1CCN(C2CCCCC2)CC1	21	4	47*	1	28	.
CC(C)(C)OC(=O)COc1cc(F)ccc1[N+](=O)[O-]	2	-2	2	3	.	.
O=C(Nc1ccc(S(=O)(=O)N2CCCC2)cc1)C1CC(=O)N(c2ccccc2)C1 (stereo not given)	9	1	72*	3	28	.
CN(C)c1cccc(C(=O)n2cc(C(=O)c3cc(F)ccc3O)cn2)c1	1	-6	0	4	.	.
CC1=NC(=O)C(N=Nc2cccc(C(=O)O)c2)N1c1ccccc1 (stereo not given)	15	-9	43*	9	63*	2
C=CCn1c(SCc2nc3sc(C(=O)O)c(C)c3c(=O)[nH]2)nnc1-c1ccc(C(C)(C)C)cc1	-1	-3	40*	-1	30	-1
CN(c1ccccc1)S(=O)(=O)c1ccc(Cl)c(C(=O)NCc2ccccc2CN2CCCC2)c1	0	6	-2	-1	.	.
Cc1ccc(OCC(=O)Nc2ccc(S(=O)(=O)N(C)C3CCN(C)CC3)cc2)c(C)c1	16	-6	43*	0	55*	-3
COc1cc2c(cc1/C=C/C(=O)O)OC(C)C2 (stereo not given)	-2	7	1	-55	.	.
CC(=O)Nc1ccc(S(=O)(=O)N(C)CC(=O)NC2CCCCCCC2)cc1	-7	-1	-1	-2	.	.
